PostGolgi yeast: growth inhibition of a yeast mutant, post-Golgi transport screen; AID 739; actives 0.9% (n = 98,000); inhibition, % at 10 µM; post-Golgi transport phenotypic cell assay;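 also: yeast cells grown in 1536-well plates; yeast grown about 18 h at 30C before absorbance read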
PostGolgi ctrl: yeast control strain growth, post-Golgi counter-screen. efflux-deficient yeast background strain, growth absorbance A615, 16 h. inhibition, % at 10 µM. actives 5% (n = 98,000). AID 738
sEH inhibitor: inhibitors of human soluble epoxide hydrolase; actives 0.34% (n = 91,000); recombinant human sEH enzymatic activity assay; inhibition, % at 2 µM; P34913; AID 707; in the data active = inhibition above about 80%
Cav32 inh: blocks human Cav3.2 T-type calcium channel; Cav3.2-expressing cells, Fluo-4 calcium fluorescence FDSS; stronger effect = lower value; O95180; actives 4% (n = 100,000); B-score at 10 µM;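 active = single-dose well whose peak fluorescence ratio is a statistical outlier from its plate by either plate-standardised score or position-corrected B-score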
sEH act: activators of human soluble epoxide hydrolase; P34913; purified human sEH enzymatic activity, activator screen; activation, % at 2 µM; actives 0.04% (n = 91,000); AID 717; in the data active = activation above about 37%
Hits are given with their value; n = inactive; x = no result given. Most compounds without a hit are left out; they make up all but 7.8% or so of the library. Rule as the data show it, unless noted: active = inhibition above about 30%; inactive = the rest.

SMILES	PostGolgi yeast	PostGolgi ctrl	sEH inhibitor	Cav32 inh	sEH act
Cc1ccc2c(c1)N(C(=O)NC1CCCCC1)C(C)(C)CC2C (centres undefined)	n	n	n	n	n
Cc1cc(NS(=O)(=O)c2ccc(C3CCCCC3)cc2)no1	n	34	n	n	n
CC1(C)Oc2ccc(NC(=O)C3COc4ccccc4O3)cc2O1 (centres undefined)	n	n	n	n	n
O=C1CC(Cc2ccccc2)C(=O)N1CCCn1ccnc1 (centres undefined)	n	n	n	x	n
C=CCCN(C(C(=O)OC)C(C)C)S(=O)(=O)c1ccccc1Br (centres undefined)	x	x	x	n	x
Cn1cc(/C=N/n2cnc3scc(-c4ccccc4)c3c2=O)c2ccccc21	n	n	n	-4	n
Cc1nc2cc(-c3ccccc3)nn2c(C)c1CCC(=O)N1CCN(c2ccccc2)CC1	n	45	n	-6	n
COc1cc(CO)cc(Br)c1OCc1cccnc1	n	n	x	n	x
CCOC(=O)Cc1csc(NC(=S)NC(=O)c2ccc(F)cc2)n1	n	41	n	x	n
CCC(=O)N(C)/C=C1\Sc2ccccc2C1=O	n	n	n	n	n
O=C(O)C1C2C=CC(C2)C1C(=O)N1CCOCC1 (centres undefined)	n	53	x	n	x
CCc1nc(NCCCn2ccnc2)c2oc3ccccc3c2n1	n	33	n	n	n
CC1CCN(C(=O)COC(=O)[C@H](C)NS(=O)(=O)/C=C/c2ccccc2)CC1	n	n	n	-5.9	n
O=C(CSc1ncn(-c2ccccc2)n1)Nc1ccc(Br)cn1	n	n	n	-5.4	n
COC(=O)C1=C(C)OC(N)=C(C#N)C1c1c(C)nn(-c2ccccc2)c1Cl (centres undefined)	n	n	n	-5.1	n
CC(C)CN(CC(C)C)S(=O)(=O)N1CCC(C(=O)NCCc2ccc(Cl)cc2)CC1	n	n	n	n	n
COC(=O)c1cc2oc(C)cc2n1CC(=O)Nc1cc(C)cc(C)c1	n	n	n	n	n
O=C1C2C3C=CC(C3)C2C(=O)N1CN(Cc1ccccc1)CN1C(=O)C2C3C=CC(C3)C2C1=O (centres undefined)	n	37	n	n	n
O=C(O)CCc1nc(-c2ccccc2)no1	n	n	n	n	n
COc1ccc(CCNC(=O)CSc2cn(Cc3cccc(C)c3)c3ccccc23)cc1OC	x	x	x	-4.3	x
CC(=O)N(C)/C=C1\Sc2ccccc2C1=O	n	44	n	x	n
CCOC(=O)N1CCN(C(=O)c2ccc(Cn3c(=S)[nH]c4cc5c(cc4c3=O)OCO5)cc2)CC1	n	n	n	n	n
O=C(c1cc2ccccc2oc1=O)N1CCN(Cc2ccc3c(c2)OCO3)CC1	n	n	x	x	x
C#CCNC(=O)C1=C[C@@H](c2ccc(C(F)(F)F)cc2)[C@H](CCCO)[C@@H](OCC)O1	x	x	x	n	x
O=C(CSc1ccc(Cl)cc1Cl)N1CCC(c2nc3ccccc3s2)CC1	n	38	n	n	n
SMILES	PostGolgi yeast	PostGolgi ctrl	sEH inhibitor	Cav32 inh	sEH act
O=C(Nc1ccc(Br)cc1)c1cccnc1N1CCCCC1	n	32	n	n	n
Clc1cccc(COn2c(-c3ccc(Cl)cc3Cl)nc3ncccc32)c1	n	71	n	-4.1	n
CCO/N=C(/C)c1c(O)c(C)c(-c2ccccc2)n(-c2ccccc2)c1=O	x	x	n	n	n
CC1SCCN1S(=O)(=O)c1ccc2ccccc2c1 (centres undefined)	x	x	n	n	n
Cc1ccccc1NCN1C(=O)C2C3C=CC(C3)C2C1=O (centres undefined)	n	32	x	n	x
O=C(Nc1cc(C(F)(F)F)ccc1N1CCOCC1)c1ccco1	n	n	n	n	n
O=C(CN1C(=O)CSc2ccccc21)NCCC1=CCCCC1	n	n	x	x	x
COc1ccc(-c2nc(CS(=O)(=O)CC(=O)Nc3ccc(Cl)cc3)c(C)o2)cc1	n	n	x	-5.29	x
Cc1cc(C)c2c(=O)[nH]c(=O)n(Cc3ccccc3)c2n1	n	43	n	n	n
O=[N+]([O-])c1ccc(Sc2ccccc2Cl)nc1	n	n	n	n	n
Cc1cc(Oc2ccccc2)nc2ccc(O)cc12	n	n	x	x	x
O=C(Nc1sc2c(c1C(=O)NCC1CCCO1)CCCC2)c1cccs1 (centres undefined)	86	68	n	n	n
COc1ccc(C2c3c(ccc4ccccc34)Oc3ncn4nc(CO/N=C/c5ccccc5)nc4c32)cc1 (centres undefined)	n	n	n	-4.6	n
O=S(=O)(c1cccc(-c2nc3ccccc3s2)c1)N1CCCC1	n	33.8	n	n	n
COc1ccc(C2c3c(ncn(CCN4CCOCC4)c3=N)Oc3ccc4ccccc4c32)cc1 (centres undefined)	n	n	n	n	n
CCOc1ccc(C)cc1S(=O)(=O)n1ccc(C)n1	n	n	n	x	n
CCN(c1ccccc1)S(=O)(=O)c1ccc(N)c(OC)c1	n	n	n	x	n
Cc1nnc(SCC(=O)c2c(N)n(C)c(=O)n(C)c2=O)n1Cc1ccccc1	n	n	x	n	x
CCOc1cc(CN2CCN(c3cccc(C(F)(F)F)c3)CC2)ccc1O	n	n	n	n	n
CCCCCc1ccc(-c2ccc(=O)[nH]n2)cc1	n	31	x	x	x
CCCCOC(=O)c1ccc(-c2ccc(/C=N/NC(=S)NCC)o2)cc1	n	n	n	n	n
Oc1ccccc1-c1nnc(COc2ccc(Cl)cc2Cl)o1	n	n	n	-5.9	n
CCOC(=O)c1c(C)n(OCc2ccccc2)c2ccc3c(no[n+]3[O-])c12	n	n	x	n	x
COc1ccccc1NC(=O)C(=O)NNC(=O)c1ccco1	n	n	n	n	n
CC(=O)c1cnc2c(C(=O)O)cnn2c1C	n	n	n	n	n
SMILES	PostGolgi yeast	PostGolgi ctrl	sEH inhibitor	Cav32 inh	sEH act
Cc1ccc(SCC2(O)CCN(S(=O)(=O)c3ccc(Cl)cc3)CC2)cc1	n	n	n	-6.1	n
O=C(OCc1ccc(F)cc1)c1ccc2c(c1)-c1ccccc1C2=O	n	38.5	n	n	n
COc1ccc(N2C(=O)N(Cc3cccc(F)c3)c3ccccc3S2(=O)=O)cc1	x	x	x	n	x
COC(=O)C(CCCCNC(=O)OCc1ccccc1)NC(=O)CN (centres undefined)	32	n	n	n	n
CN(C)/C=N/c1ncc(C(=O)c2ccc3ccccc3c2)s1	n	n	n	n	48.5
O=C(CCC1CCCC1)N[C@@H](Cc1ccc(O)cc1)C(=O)O	x	x	x	n	x
Cc1ccnc(NC(=O)CCC(=O)N(CC(=O)NC2CCCCC2)c2cccc(C)c2C)c1	n	n	n	-6.4	n
CC(C)(C)NC(=O)C(c1ccccn1)N(C(=O)c1ccc2c(c1)OCCO2)C1CCCC1 (centres undefined)	n	31	n	n	n
Cc1cccc(C)c1NC(=O)C(c1ccccc1)N1CCC1=O (centres undefined)	n	n	n	n	n
O=C(CCCc1ccccc1)Nc1cccc2c1CCCC2	n	37	n	n	n
Cc1ccc(-c2c3c(=O)n(C)c(=O)n(C)c3cn2N2CCOCC2)cc1	n	51	n	n	n

Screening data (PubChem)
